Rows were chosen to be rich in hits. Some 4.1% of all compounds tested hit in one or more screens of this group.
Gli-Sufu antag: Gli-Sufu pathway antagonists, primary screen, luciferase luminescence, Sufu-KO-LIGHT cells, uHTS. inhibition, % at 5 µM. Sufu-KO-LIGHT fibroblasts, Gli luciferase reporter luminescence. hit rate 0.74% among 340,000. AID 588413, 2011;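 active = inhibition above about 55%, limit read from the data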
Mdm2 MdmX PPI: inhibitors of human Mdm2-MdmX association, primary screen, cell-based, luminescence, split luciferase, SaOS-2, uHTS; Protein Mdm4 (Homo sapiens) + E3 ubiquitin-protein ligase Mdm2 (Homo sapiens), …; SaOS-2 split-luciferase Mdm2/MdmX complementation; inhibition, % at 8 µM; hit rate 3% among 330,000; AID 485346, 2010;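 active = inhibition of at least 50% at 8 µM in the primary screen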
Target sequence (O15151 whole entry, looked up): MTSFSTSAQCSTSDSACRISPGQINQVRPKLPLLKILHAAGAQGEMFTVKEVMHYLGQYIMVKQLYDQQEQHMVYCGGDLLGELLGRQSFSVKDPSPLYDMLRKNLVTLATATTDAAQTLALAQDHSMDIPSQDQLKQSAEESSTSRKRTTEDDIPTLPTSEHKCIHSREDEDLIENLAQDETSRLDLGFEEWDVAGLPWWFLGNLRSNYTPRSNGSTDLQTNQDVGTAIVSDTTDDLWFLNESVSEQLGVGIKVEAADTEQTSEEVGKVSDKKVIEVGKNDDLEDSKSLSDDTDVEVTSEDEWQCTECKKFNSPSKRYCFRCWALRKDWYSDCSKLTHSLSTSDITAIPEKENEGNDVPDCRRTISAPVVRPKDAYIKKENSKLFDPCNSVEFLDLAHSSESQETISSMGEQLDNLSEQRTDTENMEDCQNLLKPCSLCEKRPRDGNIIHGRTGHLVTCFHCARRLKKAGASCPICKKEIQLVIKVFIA
Target sequence (Q00987 whole entry, looked up): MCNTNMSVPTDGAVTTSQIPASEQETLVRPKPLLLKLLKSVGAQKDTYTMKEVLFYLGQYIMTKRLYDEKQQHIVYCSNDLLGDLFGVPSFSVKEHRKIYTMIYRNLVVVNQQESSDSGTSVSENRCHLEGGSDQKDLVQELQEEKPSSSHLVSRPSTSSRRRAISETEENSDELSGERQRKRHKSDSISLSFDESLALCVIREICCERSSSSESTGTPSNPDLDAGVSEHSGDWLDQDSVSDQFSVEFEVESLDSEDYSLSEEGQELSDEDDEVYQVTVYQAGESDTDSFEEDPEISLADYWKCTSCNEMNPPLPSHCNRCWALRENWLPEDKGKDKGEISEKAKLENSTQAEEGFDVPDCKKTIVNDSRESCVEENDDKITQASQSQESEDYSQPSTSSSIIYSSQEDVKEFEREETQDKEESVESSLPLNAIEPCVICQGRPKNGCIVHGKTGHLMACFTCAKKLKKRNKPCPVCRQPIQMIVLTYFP
697 NFkB inh: inhibitors of PMA/ionomycin-induced NF-kB reporter, 697 cells, primary screen, B-cell NF-kB inhibitor project, cell-based, luminescence, uHTS; 697 B-cell NF-kB luciferase reporter, 16 h; inhibition, % at 4 µM; hit rate 0.33% among 330,000; in the data active = inhibition above about 35%
Jurkat NFkB inh: inhibitors of induced NF-kB luciferase reporter, primary screen, TCR NF-kB activation inhibitor project, cell-based, luminescence, uHTS; hit rate 0.53% among 330,000; inhibition, % at 4 µM; AID 435003, 2010; Jurkat, PMA/ionomycin-induced NF-kB luciferase reporter; in the data active = inhibition above about 50%
aSyn UTR inh: MLPCN primary screen, SNCA 5' untranslated region; inhibition, % (tested at 7.5 µM); alpha-synuclein 5'UTR reporter, inhibitor activity; hit rate 0.82% among 300,000; in the data active = inhibition above about 60%; inconclusive = no clear call, values can overlap the other calls;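 note: H4 neuroglioblastoma cells stably carrying SNCA 5'UTR luciferase fusion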
KLF5 inhibitor: KLF5 expression inhibitors, primary screen, DLD-1 cells, luminescence; DLD-1 KLF5 promoter-luciferase reporter; inhibition, % at 5 µM; hit rate 0.23% among 290,000; AID 1700, 2009;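 active = inhibition above a per-plate limit of that plate's mean compound inhibition plus 3 SD, cut at about 60% in these data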;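 note: higher means less KLF5 promoter-driven luciferase light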
Large screens that a line does not name were inactive.

Cc1ccc(NC(=O)C(=O)NCC2OCCc3ccccc32)cc1 (stereo not given)	none
CC(C)(C)c1cc[n+](C2=C([O-])c3ccccc3C(=O)/C2=N\S(=O)(=O)c2ccccc2)cc1	aSyn UTR inh 84
Oc1c(Cl)cc(Cl)c2cccnc12	none (no result: Mdm2 MdmX PPI, 697 NFkB inh, Jurkat NFkB inh)
CN(C)S(=O)(=O)c1cccc(CSCc2cccc(S(=O)(=O)N(C)C)c2)c1	Gli-Sufu antag 57
CCOc1cc(C(=O)N2CCC(CC3CC(c4ccc(Cl)cc4)=NO3)(C(=O)NCC3CCCCC3)CC2)cc(OCC)c1OCC (stereo not given)	none
CCc1ccc(CNC(=O)Cc2ccc(NC(=O)C3=C(C)OCCS3)cc2)cc1	aSyn UTR inh 65.8
O=C1CC(C(=O)N2CCc3ccccc32)CN1c1ccc(F)cc1 (stereo not given)	none
COc1ccc(OC)c(CCNC(=O)CN2C(=O)CCSc3ccccc32)c1	none
CCC(Sc1nc2cc3c(cc2c(=O)n1Cc1ccco1)OCO3)C(=O)Nc1cccc(OC)c1 (stereo not given)	none
O=C(Nc1ccc(F)cc1)/C(=C1/CCCCCN1)[N+](=O)[O-]	none
CN1CCN(C(=O)c2ccc3c(Cl)c4c(nc3c2)CCCC4)CC1	none
O=C(Nc1nonc1NC(=O)c1cccs1)c1cccs1	none
CCN(C[C@H]1N[C@@](CC)(C(=O)OC)[C@H]2C(=O)N(Cc3ccccc3)C(=O)[C@@H]12)S(=O)(=O)c1ccc(C)cc1	none (no result: aSyn UTR inh, KLF5 inhibitor)
OC1(c2ccc(Cl)cc2)CCN(Cc2cn[nH]c2-c2ccccc2)CC1	aSyn UTR inh 70
COc1cc2c(cc1NC(=S)NC(=O)/C=C/c1ccc(OC)c(OC)c1)oc1ccccc12	none (no result: Mdm2 MdmX PPI, 697 NFkB inh, Jurkat NFkB inh, aSyn UTR inh)
Cc1ccc(C(=O)NCCc2cccs2)cc1	aSyn UTR inh 73
c1ccc(-c2csc(-n3cccn3)n2)cc1	none
Cc1c(C(=O)N/N=C/C(C)C)[nH]c2c([N+](=O)[O-])cccc12	aSyn UTR inh 68.0
Cc1nc(Nc2nc3ccccc3o2)nc2c1CCC2	aSyn UTR inh 71
COn1c(-c2ccccc2)nc2ccc(Cl)cc21	none
O=C(Nc1ccc([N+](=O)[O-])cc1)Nc1nc(-c2ccc(Cl)s2)cs1	Gli-Sufu antag 60, aSyn UTR inh 92 (no result: Mdm2 MdmX PPI, 697 NFkB inh, Jurkat NFkB inh)
Cc1cc(C)cc(C(=O)NC(=S)Nc2ccc(-c3cc4ccccc4oc3=O)cc2)c1	aSyn UTR inh 97
Cc1ccc(C(=O)Nc2ncc([N+](=O)[O-])s2)cc1	Gli-Sufu antag 60, aSyn UTR inh 69, KLF5 inhibitor 87 (no result: Mdm2 MdmX PPI, 697 NFkB inh, Jurkat NFkB inh)
COc1ccc(-c2[nH]ncc2CN2CCC(O)(c3ccc(Cl)cc3)CC2)cc1	aSyn UTR inh 87
O=C(Nc1ccc(-c2nc3cccnc3s2)cc1)C1CCCO1 (stereo not given)	aSyn UTR inh 87.3
COc1ccccc1-n1c(=O)c(C#N)c(-c2ccc([N+](=O)[O-])cc2)c2cc(C(=O)c3cc(F)ccc3O)cnc21	none
COc1ccc(-c2nnc3sc(C4CCCCC4)nn23)cc1OC	aSyn UTR inh 65
Cc1noc(C)c1COc1ccc(C(=O)OCC(=O)Nc2ccc(C(=O)N(C)C)cc2)cc1	none (no result: KLF5 inhibitor)
CCCOc1ccc2cc(-c3ccccn3)c(=O)oc2c1	aSyn UTR inh 77
CCOc1ccc(/C=N/Nc2cc(=O)n(C)c(=O)n2C)cc1	none
CC(C)OC(=O)/C(C#N)=C/c1cn(Cc2ccccc2)c2ccccc12	aSyn UTR inh 74.8
CCOC(=O)C(=O)Nc1ccccc1C(=O)Nc1ccc(OC)cc1	none
Cc1ccc2nc(NCC(=O)O)nc(-c3ccccc3)c2c1	none
CC(C)CN1CCC(CNC(=O)CCc2nnc(Cc3c[nH]c4ccccc34)o2)CC1	none
O=C(Nc1cccc2ccccc12)C12CC3CC(C1)CC(n1cnc([N+](=O)[O-])n1)(C3)C2	aSyn UTR inh 73
CCCCCCCC/C=C\CCCCCCCC(=O)NCCc1ccc(O)c(O)c1	Gli-Sufu antag 57.3 (no result: aSyn UTR inh, KLF5 inhibitor)
OC(c1cc(-c2ccc(Cl)cc2)nc2ccccc12)C1CCCCN1 (stereo not given)	aSyn UTR inh 96 (no result: Mdm2 MdmX PPI, 697 NFkB inh, Jurkat NFkB inh)
CCOC(=O)c1c(C)[nH]c(C(=O)OCC(=O)NCCc2ccc(OCC)c(OCC)c2)c1C	aSyn UTR inh inconclusive (no result: KLF5 inhibitor)
